Compounds without any hit were thinned out: in the full panel of roughly 79,000, 15% have a hit. Values without a mark were called inactive. Calls of active or inactive are those of the source. Rule as the data show it: active = growth inhibition above about 70%; inactive = the rest.

Assay [1] is described as follows: NCI Yeast Anticancer Drug Screen. Data for the rad50 strain (AID 155).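 Also: 0% = growth of vehicle-only cultures of the same strain.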 Conditions: S. cerevisiae rad50 strain growth inhibition, hits give high values. In a few lines: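 Readout: growth inhibition relative to vehicle-treated cultures. Compound exposure was carried out in a genetically defined yeast strain deficient in DNA damage repair.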
Assay [2] is described as follows: NCI Yeast Anticancer Drug Screen. Data for the mec2-1 strain (AID 157). Conditions: S. cerevisiae mec2-1 strain, hits give high values. An outline of the steps:
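Mutant yeast (mec2-1) grown with compound; growth inhibition relative to vehicle control reported.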

The nature of assay [3]: NCI Yeast Anticancer Drug Screen. Data for the sgs1 mgt1 strain (AID 161).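 Also: 0% = growth of cultures given vehicle only.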 Conditions: S. cerevisiae sgs1 mgt1 strain, hits give high values. An outline of the steps:
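Percent growth inhibition was derived by comparing compound-exposed mutant yeast with vehicle-exposed cultures. The strain carries alterations in DNA damage repair.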

A short description of assay [4]: NCI Yeast Anticancer Drug Screen. Data for the cln2 rad14 strain (AID 165).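 Also: 0% = growth equal to vehicle treated cultures.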 Conditions: S. cerevisiae cln2 rad14 strain, hits give high values. An outline of the steps: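 Readout is yeast growth inhibition versus vehicle-treated controls, using a strain with cln2 and rad14 alterations exposed to compound.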
Assay [5] can be described thus: NCI Yeast Anticancer Drug Screen. Data for the bub3 strain (AID 167). Conditions: S. cerevisiae bub3 mutant strain, hits give high values. An outline of the steps: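 Readout: yeast growth inhibition, expressed relative to vehicle-only wells. The test organism is a mutant strain from a panel with lesions in DNA repair or checkpoint genes.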
A short description of assay [6]: NCI Yeast Anticancer Drug Screen. Data for the mlh1 rad18 strain (AID 175). Conditions: S. cerevisiae mlh1 rad18 strain growth inhibition, hits give high values. In a few lines: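 Genetically defined yeast (DNA repair-deficient) exposed to compounds; growth inhibition determined relative to vehicle.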
[7] abbreviates: at 5.0 µM (retest, dose inferred, filed as 0.5).
The mark [8] stands for this setting: at 50.0 µM (retest, dose inferred, filed as 5.0).

As to `CCOC(=O)N1CCN(C(=S)N/N=C(\C)c2ncccn2)CC1`, the growth inhibition in assay [1] (setting [7]) is 4%; in assay [1] (setting [8]), 99% (active); in assay [1] (at 50.0 µM) it was 99.4% (active); in assay [2] (setting [7]) it was 9%; in assay [2] (setting [8]) it was 99% (active); in assay [2] (at 50.0 µM), 99.7% (active). Also, the growth inhibition in assay [3] (setting [7]) was -5%; in assay [3] (setting [8]) it was 99% (active); in assay [3] (at 50.0 µM), 99.4% (active); in assay [4] (setting [7]), -40%; in assay [4] (setting [8]), 99% (active); in assay [4] (at 50.0 µM), 99.1% (active). In addition, the growth inhibition is -22% in assay [5] (setting [7]); 99% (active) in assay [5] (setting [8]); 99.5% (active) in assay [5] (at 50.0 µM); -4% in assay [6] (setting [7]); 99% (active) in assay [6] (setting [8]); 99.2% (active) in assay [6] (at 50.0 µM).

`Cc1cccc2c1Oc1ccccc1C2N1C(=O)/C(=C/c2cccs2)SC1=S` (centres undefined): the growth inhibition is 1% in assay [1] (setting [7]); 12% in assay [1] (setting [8]); 51.8% in assay [1] (at 50.0 µM); -23% in assay [2] (setting [7]); 37% in assay [2] (setting [8]); 53.8% in assay [2] (at 50.0 µM). The growth inhibition in assay [3] (setting [7]) was -6%; in assay [3] (setting [8]) it was 28%; in assay [3] (at 50.0 µM) it was 88% (active); in assay [4] (setting [7]), -11%; in assay [4] (setting [8]), 1%; in assay [4] (at 50.0 µM), 72.2% (active). In addition, the growth inhibition in assay [6] (setting [7]) was 2%; in assay [6] (setting [8]) it was 45%; in assay [6] (at 50.0 µM), 42.4%.

Turning to `C#Cc1cccc(N2C(=O)CCC2=O)c1`, the growth inhibition in assay [1] (setting [7]) was 36%; in assay [1] (setting [8]) it was 44%; in assay [1] (at 50.0 µM), 91.7% (active); in assay [2] (setting [7]), 48%; in assay [2] (setting [8]), 43%; in assay [2] (at 50.0 µM), 93.6% (active). Also, the growth inhibition in assay [3] (setting [7]) was 99% (active); in assay [3] (setting [8]), 99% (active); in assay [3] (at 50.0 µM), 94.1% (active); in assay [4] (setting [7]), 97% (active); in assay [4] (setting [8]), 99% (active); in assay [4] (at 50.0 µM), 91.2% (active). The growth inhibition in assay [5] (setting [7]) is 100% (active); in assay [5] (setting [8]), 97% (active); in assay [5] (at 50.0 µM), 92.3% (active); in assay [6] (setting [7]) it was 42%; in assay [6] (setting [8]), 40%; in assay [6] (at 50.0 µM), 91.8% (active).

As to `CCOC(=O)N/N=C/c1ccc(N(C)CCC#N)cc1`, the growth inhibition was 7% in assay [1] (setting [7]); 6% in assay [1] (setting [8]); -12% in assay [1] (at 50.0 µM); -3% in assay [2] (setting [7]); 12% in assay [2] (setting [8]); -26.9% in assay [2] (at 50.0 µM). Further, the growth inhibition in assay [3] (setting [7]) is -4%; in assay [3] (setting [8]), 4%; in assay [3] (at 50.0 µM) it was 55.2%; in assay [4] (setting [7]), 37%; in assay [4] (setting [8]), 17%; in assay [4] (at 50.0 µM), 5.5%. Further, the growth inhibition in assay [5] (setting [7]) was 22%; in assay [5] (setting [8]) it was 15%; in assay [5] (at 50.0 µM), 1.1%; in assay [6] (setting [7]) it was 14%; in assay [6] (setting [8]), 24%; in assay [6] (at 50.0 µM) it was -3.6%.

As for `CCC(c1ccc(O)cc1)C(O)(CC)c1ccc(O)cc1` (centres undefined), the growth inhibition is -6% in assay [1] (setting [7]); -9% in assay [1] (setting [8]); 46.4% in assay [1] (at 50.0 µM); -10% in assay [2] (setting [7]); -4% in assay [2] (setting [8]); 28.9% in assay [2] (at 50.0 µM). The growth inhibition in assay [4] (setting [7]) was -24%; in assay [4] (setting [8]) it was -1%; in assay [4] (at 50.0 µM), 26.1%; in assay [5] (setting [7]) it was -11%; in assay [5] (setting [8]) it was -11%; in assay [5] (at 50.0 µM), 58.6%. Moreover, the values for the growth inhibition in assay [6] (setting [7]), in assay [6] (setting [8]) and in assay [6] (at 50.0 µM) were -26%, -8% and 14.3%, respectively.

Take `CCN(CC)CC(O)c1ccnc2c(O)cccc12` (centres undefined): the growth inhibition in assay [1] (setting [7]) is 3%; in assay [1] (setting [8]), 40%; in assay [1] (at 50.0 µM), 80.2% (active); in assay [2] (setting [7]), 4%; in assay [2] (setting [8]) it was 40%; in assay [2] (at 50.0 µM), 20.6%. Besides, the growth inhibition in assay [3] (setting [7]) was -2%; in assay [3] (setting [8]), 33%; in assay [3] (at 50.0 µM) it was 71.7% (active); in assay [4] (setting [8]) it was 32%; in assay [4] (at 50.0 µM), 11.9%; in assay [5] (setting [7]) it was -6%. For the same compound, the growth inhibition in assay [5] (setting [8]) was 42%; in assay [5] (at 50.0 µM), 0.1%; in assay [6] (setting [7]) it was 1%; in assay [6] (setting [8]) it was 20%; in assay [6] (at 50.0 µM), 51.9%.

With `CCOC(=O)/C(=C/c1ccc(Cl)cc1)N(CC)CC`, the growth inhibition in assay [1] (setting [7]) was 16%; in assay [1] (setting [8]), 15%; in assay [1] (at 50.0 µM), 64.3%; in assay [2] (setting [7]), -21%; in assay [2] (setting [8]) it was 20%; in assay [2] (at 50.0 µM), 55.2%. Moreover, the growth inhibition was 2% in assay [3] (setting [7]); 18% in assay [3] (setting [8]); 54.3% in assay [3] (at 50.0 µM); 43% in assay [4] (setting [7]); 58% in assay [4] (setting [8]); 76.2% (active) in assay [4] (at 50.0 µM). For the same compound, the growth inhibition was -13% in assay [6] (setting [7]), -2% in assay [6] (setting [8]) and 53.1% in assay [6] (at 50.0 µM).

Consider `CCN(CCO)CC1OC(OC)C2OC(C)(C)OC12` (centres undefined), for which the growth inhibition in assay [1] (setting [7]) is -1%; in assay [1] (setting [8]) it was 83% (active); in assay [1] (at 50.0 µM), 10%; in assay [2] (setting [7]) it was 0%; in assay [2] (setting [8]), 91% (active); in assay [2] (at 50.0 µM), 2.55%. Further, the growth inhibition in assay [3] (setting [7]) was -2%; in assay [3] (setting [8]), 84% (active); in assay [3] (at 50.0 µM), -0.9%; in assay [4] (setting [7]) it was -3%; in assay [4] (setting [8]), 83% (active); in assay [4] (at 50.0 µM), 85.8% (active). The growth inhibition in assay [5] (setting [7]) was -2%; in assay [5] (setting [8]), 89% (active); in assay [5] (at 50.0 µM) it was 24.5%; in assay [6] (setting [7]) it was -1%; in assay [6] (setting [8]), 90% (active); in assay [6] (at 50.0 µM), 35.7%.

With `N#C/C(=C\NC(=S)C(N)=S)c1nc2ccccc2s1`, the growth inhibition was 28% in assay [2] (setting [7]); 99% (active) in assay [2] (setting [8]); 90.2% (active) in assay [2] (at 50.0 µM); 7% in assay [3] (setting [7]); 97% (active) in assay [3] (setting [8]); 89.2% (active) in assay [3] (at 50.0 µM). Further, the growth inhibition in assay [4] (setting [7]) is 30%; in assay [4] (setting [8]), 97% (active); in assay [4] (at 50.0 µM), 86.9% (active); in assay [5] (setting [7]), 22%; in assay [5] (setting [8]), 98% (active); in assay [5] (at 50.0 µM), 87.8% (active). Besides, the growth inhibition in assay [6] (setting [7]) was 52%; in assay [6] (setting [8]), 97% (active); in assay [6] (at 50.0 µM), 85.5% (active).
